# Experimental data as given in the supplement of paper PMC8728848.
# Only a selection was taken, and the strongest signals are over-represented in it overall.
# B1: PpFlo2 (Pichia pastoris) (protein)
# chain: MGSSHHHHHHSSGLVPRGSHMDDSGNGDNSDTAYGCDITTNAVDGFDATIYQYNANDLRLIRDPTFMSTGYLGRNVLNKISGVTVPGFNIWNPSSRTATVYGVKNVNYYNMVLELKGYFKADVSGDYKLTLSHIDDSSMLFFGKETAFKCCDAGSIPLNEAPTDYSLFTIKPSNQVNSEVISATQYLEAGKYYPVRIVFVNALERARFDFKLTIPSGAVLDDFQNYIYQFGDLDENSCHE
# Assays:
# Assay in all cases: glycan array binding signal (z-score within array); higher = stronger binding
# Conditions in all cases: glycan notation: IUPAC condensed, linker removed
# [1] = biological target: Fuc(a1-2)Gal6S(b1-3)GlcNAc
# Summary of the method: (§1)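 Glycan array data came from 3228 arrays in the Consortium for Functional Glycomics database, and only arrays with an available protein sequence were kept. Glycan names were put into IUPAC-condensed notation, and columns mapping to the same glycan were averaged. The binding signal is a within-array Z-score, averaged across arrays of one protein sequence run at different concentrations or buffers and across linkers. A negative Z-score can be read as non-binding.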
# [2] = biological target: Fuc(a1-2)[Gal(a1-3)]Gal(b1-3)GlcNAc(b1-2)Man(a1-3)[Fuc(a1-2)[Gal(a1-3)]Gal(b1-3)GlcNAc(b1-2)Man(a1-6)]Man(b1-4)GlcNAc(b1-4)[Fuc(a1-6)]GlcNAc
# Summary of the method: as §1
# [3] = biological target: Fuc(a1-2)[Gal(a1-3)]Gal(b1-3)GlcNAc(b1-3)GalNAc
# Summary of the method: as §1
# [4] = biological target: Fuc(a1-2)[Gal(a1-3)]Gal(b1-4)GlcNAc(b1-2)Man(a1-3)[Fuc(a1-2)[Gal(a1-3)]Gal(b1-4)GlcNAc(b1-2)Man(a1-6)]Man(b1-4)GlcNAc(b1-4)GlcNAc
# Summary of the method: as §1
# [5] = biological target: Fuc(a1-2)[Gal(a1-3)]Gal(b1-4)GlcNAc(b1-2)Man(a1-3)[Fuc(a1-2)[Gal(a1-3)]Gal(b1-4)GlcNAc(b1-2)Man(a1-6)]Man(b1-4)GlcNAc(b1-4)[Fuc(a1-6)]GlcNAc
# Summary of the method: as §1
# [6] = biological target: Fuc(a1-2)[Gal(a1-3)]Gal(b1-4)[Fuc(a1-3)]GlcNAc(b1-3)GalNAc
# Summary of the method: as §1
# [7] = biological target: Fuc(a1-2)[GalNAc(a1-3)]Gal(b1-3)GlcNAc(b1-2)Man(a1-3)[Fuc(a1-2)[GalNAc(a1-3)]Gal(b1-3)GlcNAc(b1-2)Man(a1-6)]Man(b1-4)GlcNAc(b1-4)GlcNAc
# Summary of the method: as §1
# Fuc(a1-3)GlcNAc = biological target: Fuc(a1-3)GlcNAc
# Summary of the method: as §1
# [8] = biological target: Fuc(a1-3)[Gal3S(b1-4)]GlcNAc
# Summary of the method: as §1
# [9] = biological target: Gal(a1-3)Gal(b1-3)GlcNAc(b1-6)GalNAc
# Summary of the method: as §1
# [10] = biological target: Gal(a1-4)Gal(b1-4)GlcNAc(b1-2)Man(a1-3)[Gal(a1-4)Gal(b1-4)GlcNAc(b1-2)Man(a1-6)]Man(b1-4)GlcNAc(b1-4)GlcNAc
# Summary of the method: as §1
# Gal(b1-3)GalNAc(b1-3)Gal = biological target: Gal(b1-3)GalNAc(b1-3)Gal
# Summary of the method: as §1
# [11] = biological target: Gal(b1-3)GlcNAc(b1-3)Gal(b1-4)GlcNAc(b1-2)Man(a1-3)[Gal(b1-3)GlcNAc(b1-3)Gal(b1-4)GlcNAc(b1-2)Man(a1-6)]Man(b1-4)GlcNAc(b1-4)GlcNAc
# Summary of the method: as §1
# [12] = biological target: Gal(b1-4)GlcNAc(a1-6)Gal(b1-4)GlcNAc
# Summary of the method: as §1
# [13] = biological target: Gal(b1-4)GlcNAc(b1-2)Man(a1-3)[Gal(b1-4)GlcNAc(b1-2)][GlcNAc(b1-4)]Man(b1-4)GlcNAc(b1-4)GlcNAc
# Summary of the method: as §1
# [14] = biological target: Gal(b1-4)GlcNAc(b1-2)Man(a1-3)[Man(a1-6)]Man(b1-4)GlcNAc(b1-4)GlcNAc
# Summary of the method: as §1
# [15] = biological target: Gal(b1-4)GlcNAc(b1-2)[Gal(b1-4)GlcNAc(b1-6)]Man(a1-6)[GlcNAc(b1-4)][Gal(b1-4)GlcNAc(b1-2)Man(a1-3)]Man(b1-4)GlcNAc(b1-4)GlcNAc
# Summary of the method: as §1
# [16] = biological target: Gal(b1-4)GlcNAc(b1-3)Gal(b1-4)GlcNAc(b1-2)Man(a1-3)[Gal(b1-4)GlcNAc(b1-3)Gal(b1-4)GlcNAc(b1-2)Man(a1-6)]Man(b1-4)GlcNAc(b1-4)[Fuc(a1-6)]GlcNAc
# Summary of the method: as §1
# [17] = biological target: Gal(b1-4)GlcNAc(b1-3)Gal(b1-4)GlcNAc(b1-3)Gal(b1-4)GlcNAc(b1-2)[Gal(b1-4)GlcNAc(b1-3)Gal(b1-4)GlcNAc(b1-3)Gal(b1-4)GlcNAc(b1-6)]Man(a1-6)[Gal(b1-4)GlcNAc(b1-3)Gal(b1-4)GlcNAc(b1-3)Gal(b1-4)GlcNAc(b1-2)Man(a1-3)]Man(b1-4)GlcNAc(b1-4)[Fuc(a1-6)]GlcNAc
# Summary of the method: as §1
# [18] = biological target: Gal(b1-4)GlcNAc(b1-3)Gal(b1-4)GlcNAc(b1-3)Gal(b1-4)GlcNAc(b1-3)Gal(b1-4)GlcNAc(b1-2)Man(a1-3)[Gal(b1-4)GlcNAc(b1-3)Gal(b1-4)GlcNAc(b1-3)Gal(b1-4)GlcNAc(b1-3)Gal(b1-4)GlcNAc(b1-2)Man(a1-6)]Man(b1-4)GlcNAc(b1-4)[Fuc(a1-6)]GlcNAc
# Summary of the method: as §1
# [19] = biological target: Gal3S(b1-3)[Fuc(a1-4)]GlcNAc
# Summary of the method: as §1
# Gal6S(b1-3)GlcNAc6S = biological target: Gal6S(b1-3)GlcNAc6S
# Summary of the method: as §1
# [20] = biological target: GlcNAc(b1-2)Man(a1-3)[GlcNAc(b1-2)Man(a1-6)]Man(b1-4)GlcNAc(b1-4)GlcNAc
# Summary of the method: as §1
# [21] = biological target: GlcNAc(b1-2)[GlcNAc(b1-4)]Man(a1-3)[GlcNAc(b1-4)][GlcNAc(b1-2)[GlcNAc(b1-6)]Man(a1-6)]Man(b1-4)GlcNAc(b1-4)GlcNAc
# Summary of the method: as §1
# GlcNAc(b1-3)Gal = biological target: GlcNAc(b1-3)Gal
# Summary of the method: as §1
# [22] = biological target: GlcNAc(b1-3)Gal(b1-4)GlcNAc(b1-2)Man(a1-3)[GlcNAc(b1-3)Gal(b1-4)GlcNAc(b1-2)Man(a1-6)]Man(b1-4)GlcNAc(b1-4)GlcNAc
# Summary of the method: as §1
# [23] = biological target: GlcNAc(b1-3)Gal(b1-4)GlcNAc(b1-2)Man(a1-3)[GlcNAc(b1-3)Gal(b1-4)GlcNAc(b1-2)Man(a1-6)]Man(b1-4)GlcNAc(b1-4)[Fuc(a1-6)]GlcNAc
# Summary of the method: as §1
# [24] = biological target: GlcNAc(b1-3)Gal(b1-4)GlcNAc(b1-3)Gal(b1-4)GlcNAc(b1-2)Man(a1-3)[GlcNAc(b1-3)Gal(b1-4)GlcNAc(b1-3)Gal(b1-4)GlcNAc(b1-2)Man(a1-6)]Man(b1-4)GlcNAc(b1-4)GlcNAc
# Summary of the method: as §1
binder,measurement,setting,value
B1,glycan array binding signal (z-score),[1],-0.272
same,glycan array binding signal (z-score),[2],-0.293
same,glycan array binding signal (z-score),[3],-0.288
same,glycan array binding signal (z-score),[4],-0.209
same,glycan array binding signal (z-score),[5],-0.288
same,glycan array binding signal (z-score),[6],-0.297
same,glycan array binding signal (z-score),[7],-0.287
same,glycan array binding signal (z-score),Fuc(a1-3)GlcNAc,-0.292
same,glycan array binding signal (z-score),[8],-0.313
same,glycan array binding signal (z-score),[9],-0.271
same,glycan array binding signal (z-score),[10],-0.23
same,glycan array binding signal (z-score),Gal(b1-3)GalNAc(b1-3)Gal,-0.272
same,glycan array binding signal (z-score),[11],-0.174
same,glycan array binding signal (z-score),[12],-0.273
same,glycan array binding signal (z-score),[13],-0.344
same,glycan array binding signal (z-score),[14],-0.273
same,glycan array binding signal (z-score),[15],-0.297
same,glycan array binding signal (z-score),[16],-0.25
same,glycan array binding signal (z-score),[17],-0.261
same,glycan array binding signal (z-score),[18],-0.243
same,glycan array binding signal (z-score),[19],-0.286
same,glycan array binding signal (z-score),Gal6S(b1-3)GlcNAc6S,-0.286
same,glycan array binding signal (z-score),[20],3.88
same,glycan array binding signal (z-score),[21],0.675
same,glycan array binding signal (z-score),GlcNAc(b1-3)Gal,1.09
same,glycan array binding signal (z-score),[22],4.64
same,glycan array binding signal (z-score),[23],4.49
same,glycan array binding signal (z-score),[24],3.9
